Calls of active or inactive are those of the source.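 How the source made its calls: active means viability below 50% at the top dose and a half-maximal effect concentration under 10 µM; inactive means the rest.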
experiment: viability of NIH 3T3 fibroblasts – cell-based, CellTiter-Glo, Powder Set01 subset01, cytotoxicity control for AML myeloid differentiation project, dose response (AID 652120); conditions: NIH 3T3 viability, ATP luminescence (CellTiter-Glo); series mostly up to 10 µM

| SMILES | outcome |
| --- | --- |
| O=C(O)c1cccnc1Nc1ccc(Cl)cc1 | inactive |
| Cc1ccc(Nc2nc(=O)c3cccnc3s2)c(Br)c1 | inactive |
| O=C(CCNC(=O)c1ccc(Cl)cc1)NC1CCCc2ccccc21 (stereo not drawn) | inactive |

Source: PubChem BioAssay AID652120 (NMMLSC, 2013)
